The source made the active and inactive calls. The calls were made as follows: active = hit-call score of the fitted dose curve at least 0.9, where 1 is the maximum; inactive = score below 0.9.
Columns and labels:
[1] = CCTE_Padilla_ZF_Score.General: CCTE's 144 Hour Post-fertilization zebrafish Assay Score for General Malformation, Padilla Lab (AID 2284411)
Procedure, shortened: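 Wild-type zebrafish embryos were plated singly at 6-8 hpf in 10% Hanks' and exposed in sealed wells at 26C until rinsed on 5 dpf. At 6 dpf two blinded assessors scored mortality, hatching and malformations by stereomicroscopy; gain-of-signal versus DMSO.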

[2] = CCTE_Padilla_ZF_Score.Tail: CCTE's 144 Hour Post-fertilization zebrafish Assay Score for Tail Malformation, Padilla Lab (AID 2284414)
Procedure, shortened: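 Wild-type zebrafish embryos, one per well in 200 uL 10% Hanks', dosed at 6-8 hpf, sealed, and kept at 26 C on a 14:10 h light cycle. Chemical was rinsed out at 5 dpf. Blinded brightfield scoring of tail defects followed at 6 dpf.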

[3] = CCTE_Padilla_ZF_Score.Blood_pooling: CCTE's 144 Hour Post-fertilization zebrafish Assay Score for Blood Pooling, Padilla Lab (AID 2284415)
Procedure, shortened: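 Wild-type outbred zebrafish embryos, one per well in 10% Hanks', exposed from 6–8 hpf in sealed plates at 26C on 14:10 h light:dark, rinsed at 5 dpf. Blinded stereomicroscope scoring of blood pooling at 6 dpf; gain-of-signal versus DMSO.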

[4] = CCTE_Padilla_ZF_Score.Any: CCTE's 144 Hour Post-fertilization zebrafish Assay Score for Any Mortality or Malformation, Padilla Lab (AID 2284416)
Procedure, shortened: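 Wild-type zebrafish embryos with chorions, one per well in 10% Hanks' from 6–8 hpf, dosed in sealed plates at 26 C, 14:10 h light:dark; rinsed at 5 dpf; blinded scoring at 6 dpf for death or malformation, versus DMSO.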

With `NC(=S)Nc1ccccc1` the outcome [1] was “inactive”.

In the case of `O=C(O)C(F)(F)C(F)(F)C(F)(F)C(F)(F)C(F)(F)C(F)(F)C(F)(F)C(F)(F)C(F)(F)C(F)(F)F`, the AC50 [1] is reported as 2.51 µM (active), the outcome [2] is reported as “inactive” and the outcome [3] is reported as “inactive”. For the same molecule, the AC50 [4] was 3.35 µM (active).

With `COc1cc(OC)nc(NC(=O)NS(=O)(=O)c2ncccc2C(=O)N(C)C)n1` the outcome [1] was “inactive”.

For `CCOP(=S)(OCC)Oc1ccc(S(C)=O)cc1` (stereo unspecified), the outcome [1] was “inactive”.

In the case of `CC(C)CCCCCCOC(=O)c1ccccc1C(=O)OCCCCCCC(C)C`, the outcome [1] is reported as “inactive”.

In the case of `CC(=O)C(Cl)C(=O)N(C)C` (stereo unspecified), the outcome [1] is reported as “inactive”.

In the case of `CCOP(=S)(OCC)SCCS(=O)(=O)CC`, the outcome [1] is reported as “inactive”.

For `O=C(O)CCC(F)(C(F)(F)F)C(F)(F)F`, the outcome [1] was “inactive”, the outcome [2] was “inactive” and the outcome [3] was “inactive”. For the same molecule, the outcome [4] was “inactive”.

In the case of `O=C(O)C(F)(F)C(F)(F)C(F)(F)C(F)(F)C(F)(F)C(F)(F)F`, the outcome [1] is reported as “inactive”, the outcome [2] is reported as “inactive” and the outcome [3] is reported as “inactive”. For the same molecule, the AC50 [4] was 98.9 µM (active).

In the case of `Nc1cccc2ccccc12`, the outcome [1] is reported as “inactive”.

In the case of `BrCCBr`, the outcome [1] is reported as “inactive”.

In the case of `Nc1ncc([N+](=O)[O-])s1`, the outcome [1] is reported as “inactive”.
